Measurements as given in publication PMC12136788.
Over roughly 24,000 sequences, “enrichment r” has its median near 0.99; the highest 2% begin near 3.7. Many of the other results were omitted from the sample, so the highest values are more common in it than they were.

T1: UNK ZnF1-3 (human, UniProt Q9C0B0 31-174)
T1 sequence: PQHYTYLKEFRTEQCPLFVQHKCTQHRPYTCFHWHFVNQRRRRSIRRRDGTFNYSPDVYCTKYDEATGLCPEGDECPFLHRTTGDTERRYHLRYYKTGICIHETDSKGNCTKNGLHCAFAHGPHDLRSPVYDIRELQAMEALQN

B1: 69202206_69203042_311_CDS_ENSG00000135679_ENST00000462284|human|control|control (ssRNA)
RNA: GGGAGUUCUACAGUCCGACGAUCUGAGGUGGUUACAGCACCAUCAGUAGGUACAGACAUGUUGGUAUUGCACAUUUGCCUGCUCCUCACCAUCCGGGGUUUUCGCGCUUGGAGUCGGGGGUCCCUCAAGACUCCCCAGUUUCCCAACAGAGGAUUGAGCAUCA
B2: chr1:135503150:135503151:-_ENSMUSG00000090553_ENSMUST00000166915|mus_hu|motif|central (ssRNA)
RNA: GGGAGUUCUACAGUCCGACGAUCUUCUGCAUCAUCUAAUACAAGGUUCAUAUACUCAUCAAAACCAAUGAUACAGCCUUCGGUCCGCAUAUUCACUUGCUCAUAGAGCCACACCUGAAUCCGCGAUCUCUGAAAUAAUCAUAACAACAGAGGAUUGAGCAUCA
B3: chr14:31337589:31337590:+_ENSMUSG00000021962_ENSMUST00000022535|mus_mus|motif|central (ssRNA)
RNA: GGGAGUUCUACAGUCCGACGAUCAAUGACCUGUAUCAUAGAAACGAAGACACUUUUCAUUCAAAGAAUAUCUCAAAAUUACGGUUGCUGAAAUAAUCAAAUUCUACAUUAAAAUAUUACCAAACACCAUUACAUGCCAUAAAACAACAGAGGAUUGAGCAUCA
B4: chr1:100327937:100327938:+_ENSG00000162688_ENST00000361915|hu_hu|motif|central (ssRNA)
RNA: GGGAGUUCUACAGUCCGACGAUCUUCUUUUGCAACCCUAAGUCUGCUUUCCCAUUCAUCAAAAGGUCCCAAACACUUAGCGGAAAAUGUCUGAAGAGUAACACAGUCCAAGGGUAGCACAUGAUUAUCAGCACCAACACGUAACAACAGAGGAUUGAGCAUCA
B5: 116785305_116785425_2892_3pUTR_ENSMUSG00000055531_ENSMUST00000069168|mouse|control|control (ssRNA)
RNA: GGGAGUUCUACAGUCCGACGAUCAAAAAAUGAAAGAAAGGAAAAAAAAAGAAAAAAAAAUCAGCUGAUUAACUCUAAUCAAGCAUAGAUCAACAAGGUUACAGGAAUACACACACAAUUCCUUGAGCCAUGAAGACAGUGUAACAACAGAGGAUUGAGCAUCA
B6: chr1:130270616:130270617:-_ENSMUSG00000026356_ENSMUST00000027602|mus_hu|FALSE|FALSE (ssRNA)
RNA: GGGAGUUCUACAGUCCGACGAUCGUAAUGGUAAUUAAAAGCCAUUUCAAUGUCCAAACCAACAAACUCAGUUAGAUGUCUAUGGGUAUUAGAGUCUUCCGCUCUGAAUACUGGUCCAAUAGAGAAAACCUUCUCAAAAUCAGCCAACAGAGGAUUGAGCAUCA
B7: chr1:58468927:58468928:-_ENSMUSG00000026034_ENSMUST00000148330|mus_mus|mus_mus_mus_hu_False|38_108 (ssRNA)
RNA: GGGAGUUCUACAGUCCGACGAUCAAUCUAUAAUUACGAUGUUCAUUACCUUAGCUAUGUACUUAAUGAACCAAAUUACCCAAACAAAAUAAACAUGUUUACAAAUUAAUGUUAAGAAUUUACAAAGCUGUACAAAAUAACUUACAACAGAGGAUUGAGCAUCA
B8: 67235911_67236031_3360_3pUTR_ENSMUSG00000036371_ENSMUST00000042990|mouse|control|control (ssRNA)
RNA: GGGAGUUCUACAGUCCGACGAUCAACAUUCAAAAAUCUUAAACAAGAAUUAUCUUACGAUAAUGAAAAAGGGAAACCAAGAAACAUAUAAAGGGGUUCCCACUUGAUUGCUUUUAUCUUUUAGGAAAUGAGCAUGAAAAUAAACAACAGAGGAUUGAGCAUCA
B9: chr5:122939345:122939346:-_ENSMUSG00000029467_ENSMUST00000031423|mus_mus|FALSE|FALSE (ssRNA)
RNA: GGGAGUUCUACAGUCCGACGAUCCUUUCUGUCCUGUCGAUACACUUUGCCCAUUUCAGGCUCAUAUUCCUUAAGAGCUUCUAUUGCAUUUUCAGCAUUUCUUUCCUGCCACACACCCACGAUUGCAUUGGCUACCAAGAUAAGCAACAGAGGAUUGAGCAUCA
B10: chr3:41281487:41281488:+_ENSG00000168036_ENST00000349496|hu_hu|motif|central (ssRNA)
RNA: GGGAGUUCUACAGUCCGACGAUCCUACGAGAGACUUAAAAAACAGUUACUGCAAAAAAAAAAAAAAAAAAAAAAAAAGAGCGGCUUCAAAGCAAGCAAAGUCAGUACCAUUACAGAUAUUCUUAAAAAAAAAAAAAAAAAAAUCAACAGAGGAUUGAGCAUCA
B11: chr4:40680069:40680070:+_ENSMUSG00000028410_ENSMUST00000030118|mus_hu|motif|central (ssRNA)
RNA: GGGAGUUCUACAGUCCGACGAUCAAAAUCAGAGCUUUUAUAUUUGCGUUUAUUCUUCAUUUAACUUUUUAAAACACGGCGGUAGUUUAUUAAAACAAAAACAAGAGCAAGUAGUGAGCAUAUUAUGAUUACAGUCCUUCACUCCAACAGAGGAUUGAGCAUCA
B12: chr1:38489359:38489360:+_ENSG00000183520_ENST00000537711|hu_mus|FALSE|FALSE (ssRNA)
RNA: GGGAGUUCUACAGUCCGACGAUCAGUCAUGAUUACAAAACAGGAAGACCAAGCCAUUUGAAUUAAUAAAAUCUGAAGUUAUUACAAAAGACAGGAGGAAAAGAUAAUAAUUCUUUUCGAUACAGAAUGCUGAGGCUUAAUUUUCAACAGAGGAUUGAGCAUCA
B13: 97946324_97946444_1485_ncRNA_ENSMUSG00000021666_ENSMUST00000159321|mouse|control|control (ssRNA)
RNA: GGGAGUUCUACAGUCCGACGAUCUGAUUCUGAAAUCAUGUAAAUUAAGAUUUGUUAGGCUGUUUUUUUUUUAAAUAAACCAUCUUUUUAUUGAUUGAAUCUUUCUAUCCCUGAAUCAAACACUGAAUCUUUUAUGUGAGCAGCCAACAGAGGAUUGAGCAUCA
B14: chr7:40134317:40134318:+_ENSG00000065883_ENST00000340829|hu_mus|FALSE|FALSE (ssRNA)
RNA: GGGAGUUCUACAGUCCGACGAUCGGAAGGGUCAUUGCUGUUUGUGAGGACUGUGAUAGGACCAUGGCUAUAUUCAAAUCUAUGGUCCUUGUCUCCACUAAACAACAUGGGACCAGCAUUGAGGUAAAUGUCUCCAUAUCCAGCCAACAGAGGAUUGAGCAUCA
B15: chr11:61557309:61557310:-_ENSG00000134825_ENST00000537328|hu_mus|FALSE|FALSE (ssRNA)
RNA: GGGAGUUCUACAGUCCGACGAUCGAUGCCAACCCAGAGCAGGAGGAAGAGGACUCCAAAGCCCAUGAAGAGUGAGGCCACCAAGGAGAUGAGGAGCUCUUUGUAAAUAUCGCGUGUGUACUUGGUAGAGGUGACCUCGUAAACCAACAGAGGAUUGAGCAUCA
B16: chr17:60744165:60744166:+_ENSG00000011028_ENST00000303375|hu_mus|FALSE|FALSE (ssRNA)
RNA: GGGAGUUCUACAGUCCGACGAUCGUUGAGGUACUUGAGGGGUGAGUUGUCUGACCACUGCCAGCCUCCACUGGUAUCCAGGUCAUUAAGGCCAAUCCAUAGCGUGGAGCUGUAGCCCGUGAGGAGCCCGUUGAUGUAGGUCUGCAACAGAGGAUUGAGCAUCA

molecular target: T1, UNK ZnF1-3; test: nsRBNS (natural sequence RNA bind-n-seq); RBNS binding buffer (assumed for nsRBNS): 25 mM Tris pH 7.5, 150 mM KCl, 3 mM MgCl2, 0.01% Triton X-100, 500 ug/ml BSA, 20 U/ml SUPERase-In, 4 C; UNK is unkempt and MSI1 is Musashi-1; names of the RNAs are library labels; protein concentration not given here; high values mean tight binding

| Binder | binding signal |
| --- | --- |
| B1 | 0.532 enrichment R |
| B2 | 1.18 enrichment R |
| B3 | 0.998 enrichment R |
| B4 | 1.32 enrichment R |
| B5 | 4.36 enrichment R |
| B6 | 0.771 enrichment R |
| B7 | 0.436 enrichment R |
| B8 | 5.78 enrichment R |
| B9 | 0.9 enrichment R |
| B10 | 8.09 enrichment R |
| B11 | 1.05 enrichment R |
| B12 | 8.05 enrichment R |
| B13 | 0.66 enrichment R |
| B14 | 0.887 enrichment R |
| B15 | 2.5 enrichment R |
| B16 | 1.03 enrichment R |
